PubChem BioAssay AID624354 (Sanford-Burnham Center for Chemical Genomics, 2012)
Screen size: about 360,000 compounds; about 3,800 (1.1%) were called active. The full list was thinned out, with actives kept by preference. A number with no mark means an inactive call.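 How the source made its calls: active means compounds causing at least 50% loss of cell viability in the single-dose screen, relative to plate controls; inactive means the rest.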

Experiment: TRAIL-exposed caspase-8 expressing cell killing – NB7+C8 cells, ATPlite luminescence, TRAIL sensitizer project, primary screen (AID 624354)
Conditions: at 10 µM, hits give high values

Row | Structure (SMILES) | inhibition (viability loss, TRAIL sensitization)
1 | O=C(CP(=O)(c1ccccc1)c1ccccc1)N1CCOCC1 | -4.37%
2 | Cc1ccnc(N2C(=O)c3ccc([N+](=O)[O-])cc3C2=O)c1 | -23.1%
3 | O=C(Nc1nc2ccccc2s1)c1ccc2c(c1)OCO2 | 74.6% (active)
4 | Cc1ccc(CN2CC(N3CCC(Cc4ccccc4)CC3)CS2(=O)=O)cc1 (stereo not drawn) | -13.4%
5 | COc1cccc(NC(=O)COC(=O)c2ccc3ccccc3n2)c1 | -11.3%
6 | O=C(Nc1ccc(Cl)cc1)c1cccc(OC(=S)N2CCOCC2)c1 | 12.3%
7 | CN1CCN(CCCNC(=O)c2ccc(/C=C3\Oc4ccccc4N(Cc4ccc(Cl)cc4)C3=O)cc2)CC1 | 70.5% (active)
8 | O=C(c1ccc(F)cc1)n1c(=S)nc2ccccn21 | 83% (active)
9 | CC(=O)Nc1ccc(C(=O)N(C2=NC(C)CS2)c2ccc(Cl)cc2)cc1 (stereo not drawn) | 0.911%
10 | COc1ccc(C(C(=O)NC2CCCCC2)N(C(=O)CCl)c2ccccc2Cl)cc1 (stereo not drawn) | 94.5% (active)
11 | CCCC(=O)Nc1ccc(C(=O)N/N=C/c2ccc[nH]2)cc1 | 93.8% (active)
12 | Cc1ccc(C(=O)COC(=O)CCN2C(=O)C3C4CCC(C4)C3C2=O)cc1C (stereo not drawn) | -8.78%
13 | CCOc1ccc(-c2nnc(-c3ccco3)o2)cc1 | 55.3% (active)
14 | O=C(Nc1nnc(Cc2ccc(Cl)cc2)s1)c1ccncc1 | -4.66%
15 | COC(=O)Cc1ccc(OC2(C)CCN(Cc3ccc4c(c3)OCCO4)C2)cc1 (stereo not drawn) | -7.8%
16 | COc1cc(C(=O)N(C)Cc2cccc(OC)c2OC)ccc1OCC(=O)Nc1cccc(C(F)(F)F)c1 | 28.6%
17 | COc1ccc2sc(-c3ccc(S(C)(=O)=O)cc3)c(C#Cc3cncn3C)c2c1 | 54.7% (active)
18 | C=CCN(CC=C)C(=O)CN1C(=O)c2ccccc2C1=O | 36.5%
19 | CCOc1ccc(NC(=O)CCCCCN2C(=O)[C@@H]3Cc4ccccc4CN3C2=O)cc1 | 9.4%
20 | OC1CN=C2Sc3ccccc3N2C1 (stereo not drawn) | -13.7%
21 | COc1ccc(/C=N/Nc2ccccc2C(=O)O)cc1 | 55.9% (active)
22 | O=c1[nH]c(CCl)nc2cc(-c3ccc(Cl)cc3)sc12 | 94.8% (active)

Row | Structure (SMILES) | inhibition (viability loss, TRAIL sensitization)
23 | COc1ccc(CNC(=O)COC(=O)c2sccc2C)cc1OC | -16.5%
24 | O=c1c(-c2ccccc2)cnc2n1CCS2 | -0.958%
25 | Cc1c(Br)c([N+](=O)[O-])nn1CC(=O)N1CCN(Cc2ccccc2)CC1 | -5.96%
26 | COc1cc(Nc2nc3ccc(Cl)cc3n3cnnc23)cc(OC)c1OC | 6.53%
27 | CC(C)CNC(=S)NC(=O)c1ccc(Cl)cc1 | -9.78%
28 | COC(=O)c1cccc(C(=O)N2CCCC(Nc3ccc4c(c3)OCCO4)C2)c1 (stereo not drawn) | -3.93%
29 | Cc1cccc(NS(=O)(=O)c2cccc(C(=O)NNC(=O)c3ccccc3O)c2)c1 | 24.7%
30 | Cc1cc(O)ccc1NC1=CC(=O)CC(C)(C)C1 | 1.23%
31 | Cc1nc2cc(NC(=O)Nc3cccc(F)c3)ccc2n1C | 63.6% (active)
32 | COc1cc(/C=N/N=C(\N)c2nonc2N)cc(OC)c1OC | 36.5%
33 | COc1ccc([C@H]2CC(=O)C[C@@H](CCn3cc(CC4CCCC4)nn3)O2)cc1 | 6.31%
34 | CCCNc1c(N)c(=O)c1=O | -1.54%
35 | Cc1cc(C)cc(OCC(=O)Nc2ccc(N3CCOCC3)cc2N2CCOCC2)c1 | 6.27%
36 | COc1ccc(N2CC(C(=O)N[C@@H](C)C(=O)N3CCCCC3)CC2=O)cc1 (stereo partly drawn) | 5.67%
37 | CS(=O)(=O)c1ccc(C(=O)NNC(=O)c2cccs2)cc1 | -3.16%
38 | CCCCCc1c(-c2ccc(OC)c(OC)c2)ncn1CCc1ccccc1OC | 51.2% (active)
39 | CN(C)NC(=O)C(NC(=O)c1ccc(N)cc1)C12CC3CC(CC(C3)C1)C2 (stereo not drawn) | -0.166%
40 | Cc1ccc(OCCNC(=O)CN2C(=O)NC3(CCCC3)C2=O)cc1 | -18.7%
41 | CC(=O)Nc1ccc(SCC(=O)NC(=O)c2ccc(Cl)cc2)cc1 | -7.06%
42 | Cc1c(Cl)c([N+](=O)[O-])nn1CC(=O)NCCCN1CCOCC1 | 27.8%
43 | CN(CC(=O)Nc1cccc(F)c1)C(=O)C1CC(=O)N(CCc2ccccc2)C1 (stereo not drawn) | 0.466%
44 | CC1=NNC(=O)C1CCC(=O)N/N=C\c1cccc(Cl)c1 (stereo not drawn) | -5.29%

Row | Structure (SMILES) | inhibition (viability loss, TRAIL sensitization)
45 | Cc1nc(-c2ccc(NC(=O)c3cccs3)cc2)cs1 | 81% (active)
46 | O=C(NCc1ccccn1)[C@@H]1CCCN1C(=O)[C@@H]1CCCN1C(=O)c1ccccc1 | -14%
47 | COc1ccc(OC)c(NC(=O)c2ccc3c(c2)C(=O)N(c2ccc(OC(C)=O)cc2)C3=O)c1 | -0.949%
48 | CCOc1ccc(NC(=O)C2CCCN(C(=O)Nc3ccccc3)C2)cc1 (stereo not drawn) | -15.9%
49 | Cc1ccc(/C=C2\CCn3c2nc2cc(C(=O)O)ccc2c3=O)c(C)c1 | 5.96%
50 | COc1ccc(C2c3c(C)nn(-c4ccccc4)c3NC(=O)N2c2ccccc2)cc1 (stereo not drawn) | -5.29%
51 | c1c2c(cc3sc(N4CCCCC4)nc13)OCCO2 | 76.5% (active)
52 | Cc1ccc(-c2cc(C(=O)N/N=C/C=C/c3ccco3)c3ccccc3n2)cc1C | 61.5% (active)
53 | CN(CC(=O)Nc1c(Cl)cccc1Cl)C(=O)c1ccncc1 | -1.41%
54 | COCCN(C(=O)c1ccco1)c1nnc(-c2ccc(OC)cc2)s1 | 15.7%
55 | CN(Cc1cccs1)C(=O)CN1C(=O)c2ccccc2S1(=O)=O | -16.6%
56 | O=C(Nc1ccn(Cc2ccccc2F)n1)c1ccc(COc2ccc(Cl)cc2Cl)o1 | 11.2%
57 | COc1cccc(C(=O)Nc2ccc3nc4n(c(=O)c3c2)CCCCC4)c1 | 23.6%
58 | COc1ccc(C(=O)NCC[N+](C)(C)C)cc1 | -3.08%
59 | CN(C)CCNC(=O)c1ccc(Cl)c2cc3ccccc3nc12 | 56% (active)
60 | COc1ccccc1N1CCN(S(=O)(=O)c2ccc3c(c2)NC(=O)CS3)CC1 | 8.43%
61 | CCOc1ccc(C(CCc2ccccc2)NC(=O)c2ccc(OC)c(OC)c2)cc1OCC (stereo not drawn) | 30.5%
62 | Cc1ccc(NC(=O)N2CCC(C(=O)NCc3ccc(F)cc3)CC2)cc1 | 1.96%
63 | O=c1oc(/C=C/c2ccccc2)nc2ccccc12 | 77.8% (active)
64 | Cc1ccc(CNC(=O)Cn2cnc3c(NCc4ccccc4)ncnc32)o1 | 20.3%
65 | CN(C(=O)Nc1ccc(Cl)cc1)n1cnc2ccccc2c1=O | 7.39%
66 | O=C(NNc1c2ccccc2nc2ccccc12)c1cc2ccccc2cc1O | 11.6%

Row | Structure (SMILES) | inhibition (viability loss, TRAIL sensitization)
67 | Cc1ccc2nc(-c3ccncc3)cc(C(=O)Nc3ccc(OC(F)F)cc3)c2c1 | 14.5%
68 | COc1ccc(COC[C@H](CC(C)C)N2CCN(C(=O)c3cccc(C(F)(F)F)c3)CCC2=O)cc1 | -6.73%
69 | Cc1nc2ccc(S(=O)(=O)NCC(=O)NCCN3CCCCC3C)cc2s1 (stereo not drawn) | -1.47%
70 | Cc1ccc(S(=O)(=O)N(CC(=O)Nc2cccc([N+](=O)[O-])c2)Cc2ccc(Cl)cc2)cc1 | 4.71%
71 | Cc1ccc(C(=O)N/C(=C/c2ccco2)C(=O)NCCc2c[nH]c3ccccc23)cc1C | -2.25%
72 | O=C(COC(=O)c1c(Cl)cccc1Cl)Nc1cccc(S(=O)(=O)NC2=NCCCCC2)c1 | -2%
73 | CN(C)c1cccc(NC(=O)c2ccc(-c3ccc(F)c(F)c3)c3ccoc23)c1 | 20.1%
74 | CCc1c(C)c2ccc(OC3CCCCC3=O)cc2oc1=O (stereo not drawn) | -0.131%
75 | CSCCC(NC(N)=O)C(=O)N(C)CC(=O)Nc1ccc(C)cc1 (stereo not drawn) | -24.9%
76 | Cc1ccc(S(=O)(=O)N2CCC3(CC2)OCCO3)c(C)c1 | 1.61%
77 | CCOc1cc(/C=N/NC(=O)c2c(C)nc3ccc(Cl)cn23)ccc1O | -7.66%
78 | Cc1cc(C)cc(NC(=O)CSc2ccccc2)c1 | -3.71%
79 | O=C(CSc1c2c(nc3ccc(Cl)cc13)CCCC2)NCc1ccco1 | 7.83%
80 | Nc1c(-c2cccc(Cl)c2)cnn1-c1cccc([N+](=O)[O-])c1 | -1.5%
81 | Cc1cccc2c1-c1sc(C(=O)NCCCN3CCc4ccccc4C3)cc1CO2 | 11.6%
82 | O=CNc1cc(-c2ccc(C(=O)N3CCOCC3)cc2)cn2c(-c3ccc(F)cc3)cnc12 | 19.1%
83 | COC(=O)C[C@@H]1C=C[C@@H](NC(=O)c2cccnc2)[C@@H](CO)O1 | -8.25%
84 | CCn1cc(-c2cc(C(=O)O)on2)c(C)n1 | -6.48%
85 | C/C(=N\NC(=O)c1cc(-c2ccc(O)cc2)nc2ccccc12)c1cccnc1 | 3.5%
86 | COc1cc2c(cc1OC)C(C)N(S(=O)(=O)c1cnc(Cl)c(Cl)c1)CC2 (stereo not drawn) | 75.2% (active)
87 | O=C(Nc1ccn(Cc2ccccc2)n1)c1n[nH]c([N+](=O)[O-])c1Cl | 62.6% (active)
88 | CCCNC(=O)c1cc(C2CCCCN2C(=O)OC)on1 (stereo not drawn) | -21.1%
